Source: PubChem (several laboratories)
Myeloid diff 2 – myeloid differentiation induction; ER-HoxA9 myeloid progenitors, lysozyme-GFP differentiation, flow cytometry; AID 624256; 1% of 360,000 active; calls only at 10 µM;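 active = normalized GFP-positive differentiation at or above the plate's own cutoff, the solvent-only control mean plus 3 SD; inconclusive = no clear call, values can overlap the other calls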;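 note: cells exposed to compound for four days before flow analysis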
CRFBP-R2 block – antagonists of CRF-binding protein/CRF-R2 receptor complex. HEK293 CRF-R2/CRF-BP, CRF-induced calcium fluorescence. inhibition, % at 11.8 µM. 0.59% of 350,000 active;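 active = inhibition of the ligand-induced calcium signal above about 50% at the single tested concentration, limit read from the data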
NRP1-CendR mod – alters CendR peptide binding to human NRP-1 | inhibition, % at 25 µM | FAM-RPARPAR peptide binding to NRP-1, fluorescence polarization | 0.85% of 360,000 active | O14786 | AID 602438;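 active = inhibition or corrected inhibition above about 18%, plus a signal ratio from 0.5 to 1.5, limit read from the data, passing the limit was not always enough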
Target sequence (O14786 whole entry, looked up): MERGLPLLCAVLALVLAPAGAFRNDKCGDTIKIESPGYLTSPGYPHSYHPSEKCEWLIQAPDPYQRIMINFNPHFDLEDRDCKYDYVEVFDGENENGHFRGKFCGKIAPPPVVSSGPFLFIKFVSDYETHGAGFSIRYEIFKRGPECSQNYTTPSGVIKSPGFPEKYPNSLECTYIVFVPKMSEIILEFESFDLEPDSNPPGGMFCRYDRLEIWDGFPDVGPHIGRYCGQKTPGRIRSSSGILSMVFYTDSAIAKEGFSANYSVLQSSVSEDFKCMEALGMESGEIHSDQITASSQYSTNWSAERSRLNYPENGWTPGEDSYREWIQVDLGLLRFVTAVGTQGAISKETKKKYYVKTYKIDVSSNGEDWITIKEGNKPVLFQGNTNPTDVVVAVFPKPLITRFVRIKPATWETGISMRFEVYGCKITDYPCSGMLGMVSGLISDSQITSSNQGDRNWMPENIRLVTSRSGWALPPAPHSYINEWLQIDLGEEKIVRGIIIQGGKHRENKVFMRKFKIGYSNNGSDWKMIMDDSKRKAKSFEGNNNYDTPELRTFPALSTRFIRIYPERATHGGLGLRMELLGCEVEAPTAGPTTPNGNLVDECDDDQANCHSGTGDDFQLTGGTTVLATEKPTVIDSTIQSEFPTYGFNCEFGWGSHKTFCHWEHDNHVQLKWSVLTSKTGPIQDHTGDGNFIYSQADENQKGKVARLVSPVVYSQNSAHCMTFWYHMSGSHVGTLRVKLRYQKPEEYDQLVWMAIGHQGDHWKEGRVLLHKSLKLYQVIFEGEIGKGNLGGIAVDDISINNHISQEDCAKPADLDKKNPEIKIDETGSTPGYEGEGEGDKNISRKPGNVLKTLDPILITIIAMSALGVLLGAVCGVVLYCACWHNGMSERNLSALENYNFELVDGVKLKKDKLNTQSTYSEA
FAS TE block – FAS thioesterase (human) inhibition | recombinant FAS-TE, OMFH fluorogenic substrate, fluorescence endpoint | inhibition, % at 15 µM | 0.67% of 360,000 active | AID 602261;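 active = compounds whose normalised, plate-corrected inhibition of enzyme fluorescence in the single-dose primary screen is 50% or more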
NadD block – NadD (S. aureus) enzyme inhibition; purified NadD enzyme, colorimetric absorbance read-out; inhibition, % at 20 µM; 0.78% of 360,000 active; in the data active = inhibition above about 26%
Hits are given with their value; i = inactive; ? = inconclusive; nt = no result shown; + = active, no number; ! = not confirmed by another sample. Compounds with a hit are over-represented: about 3.6% of the library has one in this group of screens.

SMILES | Myeloid diff 2 | CRFBP-R2 block | NRP1-CendR mod | FAS TE block | NadD block
O=C(NCc1ccc(OC(F)(F)F)cc1)c1cccc2c1C(=O)c1ccc(N3CCC(Cc4ccccc4)CC3)cc1S2(=O)=O | + | i | i | i | i
C=CCn1c(Cc2ccccc2)nc2c(cnn2-c2ccccc2)c1=O | i | i | i | i | i
O=C1C(=Cc2cn(-c3ccccc3)nc2-c2ccc(OCc3ccccc3F)cc2)SC(=S)N1CCS(=O)(=O)O | i | nt | i | i | 30.1
O=C(N/N=C/c1cn(-c2ccccc2)nc1-c1cc2ccccc2o1)c1cccnc1 | i | i | i | i | i
CCOc1ccc(-c2cc(C(=O)NCc3ccccc3)[nH]n2)c(C)c1 | i | nt | i | i | i
CCCCCCOC(=O)C(C#N)c1nc2ccccc2nc1N1CCOCC1 (stereo not drawn) | i | i | i | i | i
COc1c(Cl)cc(Cl)cc1CNc1ccc(S(N)(=O)=O)cc1 | i | 58.0 | i | i | i
CCN1C(=O)/C(=C/c2cccs2)S/C1=N\S(=O)(=O)c1ccc(C)cc1 | i | i | i | i | i
COCCNC(=O)CN(CC1CCCO1)C(=O)CCC(=O)Nc1ccccn1 (stereo not drawn) | i | 57 | i | i | i
COc1cc(NC(=O)c2ccc3c(c2)C(=O)N(CCC(C)C)C3=O)c(C(=O)O)cc1OC | i | 51 | i | i | i
N#Cc1c(Cl)nc2c(c1C#N)CCCC2 | i | 106.9 | i | i | i
COc1c2ccc(C(=O)NCc3cc(C(F)(F)F)cc(C(F)(F)F)c3)cc2nn1C | i | i | 27.5 | i | i
CC1Cn2c(nnc2-c2cc3ccccc3cc2O)S1 (stereo not drawn) | i | i | 25.7 | i | i
CCOC(=O)CCC(NC(=O)CCCC(=O)NC(CCC(=O)OCC)C(=O)OCC)C(=O)OCC (stereo not drawn) | i | i | 22 | i | i
COc1cc(Cl)ccc1OC1(C)CCN(Cc2ccc3ccccc3c2)C1 (stereo not drawn) | i | nt | i | i | i
CCc1cc(/C(Cc2ccccn2)=N\O)c(O)cc1O | + | i | i | i | i
CC(/C=C1\SC(=S)N(CCC(=O)Nc2ccccc2O)C1=O)=C\c1ccccc1 | i | i | i | i | 34
COC(=O)c1cc(F)c(-n2cncn2)c(F)c1 | i | i | i | i | i
Cc1ccccc1-n1nc2c(c1NC(=O)c1ccc(Br)o1)CSC2 | i | i | i | i | 50
O=C(NCCN1CCOCC1)c1cc(-c2ccc(F)cc2)on1 | i | i | 38 | i | i
CCc1nc2c(OCCn3cccc3)cccn2c1N(C=O)Cc1ccccc1 | i | nt | i | i | i
CCOC(=O)C1(COCc2ccccc2)CCCCC1=O (stereo not drawn) | i | i | i | i | i
COCCCNC(=O)CNC(=O)c1nn(-c2ccc(OC)cc2OC)c(=O)c2ccccc12 | i | i | i | i | i
O=C(NC1CCN(Cc2ccccc2)C1)c1cc(S(=O)(=O)N2CCOCC2)ccc1Cl (stereo not drawn) | i | i | i | i | i
CC1Cc2ccccc2N1S(=O)(=O)c1cccc(C(=O)N2CCN(c3ncccn3)CC2)c1 (stereo not drawn) | i | i | 35.0 | i | i
SMILES | Myeloid diff 2 | CRFBP-R2 block | NRP1-CendR mod | FAS TE block | NadD block
COc1ccc(OCC(=O)Nc2ccc(S(=O)(=O)Nc3cc(C)nc(C)n3)cc2)cc1 | i | i | i | i | i
CN(CCOc1ccc(Cl)cc1)C(=O)C1CCN(C(=O)c2ccc(Cl)cc2)CC1 | i | 120 | i | i | i
Cc1nc(NCCc2ccccc2)sc1C(=O)N(C)C | i | i | i | i | i
Cc1ccccc1N(CC(=O)N1CCN(Cc2ccccc2)CC1)S(C)(=O)=O | i | 70 | i | i | i
CC(NC1=CC(=O)c2cccnc2C1=O)C(O)c1ccccc1 (stereo not drawn) | nt | i | 36 | i | i
COC(=O)C1=C(C)NC(=O)/C1=C\c1cc(C)n(-c2ccccc2)c1C | i | i | i | i | i
COc1ccccc1C=NNC(=O)NN=Cc1ccccc1OC | i | i | i | i | i
COc1ccc(CCNC(=O)c2nnn(CC(=O)Nc3ccccc3C)c2N)cc1OC | i | i | 28 | i | i
O=C(Nc1ccccc1-c1ccccc1)c1ccccc1 | i | i | i | i | i
Cc1cc(O)c(-c2cc(C(=O)NCc3ccc4c(c3)OCO4)[nH]n2)cc1C | + | i | i | i | i
C=CCc1ccc(OCCn2nnc3ccccc32)c(OC)c1 | i | i | 27 | i | i
COc1ccc(C(=O)CN2C(=O)c3ccccc3C2=O)cc1 | i | i | i | i | i
CC(O)(c1cccc(F)c1)c1nc(-c2cnc3ccccc3c2)cs1 (stereo not drawn) | i | nt | i | i | i
CC(=O)N1CCN(S(=O)(=O)c2cccc(C(=O)NNC(=O)Cn3ccc(C(F)(F)F)n3)c2)CC1 | i | i | 28 | i | i
COc1ccc(C(=O)/C=C2/C(=O)Nc3ccccc32)cc1OC | i | i | 39 | i | i
Cc1cc(C)n2c(NC3CCCCC3)c(-c3ccccn3)nc2n1 | i | nt | i | i | i
O=C1N=C(N2CCC(Cc3ccccc3)CC2)S/C1=C/c1cn[nH]c1-c1ccccc1 | i | i | i | i | 41.2
CC(C(=O)NCCN1CCOCC1)(c1ccccc1)c1ccccc1 | i | 81 | i | i | i
O=C(NCc1csc(-c2cccs2)n1)C1CCCCC1 | i | i | i | i | i
COCCNC(=O)c1cc2c(-c3ccccc3F)nn(C)c2s1 | i | i | i | i | i
CCCCCCN1C=CC(=C/C=C(\C#N)C(=O)OCC)C=C1 | i | i | i | i | i
COc1ccccc1NC(=O)CON=C(N)CC(=O)NC1CCCCC1 | + | i | i | i | i
Nn1c(SCC(=O)Nc2ccccc2F)nnc1-c1cccs1 | i | i | i | i | i
CNC(=O)c1c(NC(=O)c2ccc(S(=O)(=O)N(C)c3ccccc3)cc2)sc2c1CCN(C(C)C)C2 | nt | i | nt | nt | nt
O=[N+]([O-])c1ccc2[nH]c(=S)sc2c1 | i | 59 | i | i | i
SMILES | Myeloid diff 2 | CRFBP-R2 block | NRP1-CendR mod | FAS TE block | NadD block
O=C(C(=Cc1ccccc1)c1ccccc1)c1ccccc1 | i | nt | i | i | i
Cn1c(=O)[nH]c(=O)c2c1nc(N1CCN(Cc3ccccc3)CC1)n2CCSc1ncccn1 | + | i | i | i | i
O=C(NCCOc1ccc(Cl)cc1)c1ccco1 | i | i | i | i | i
O=C(Nc1nc(-c2ccc(S(=O)(=O)N3CCCC3)cc2)cs1)c1cccs1 | i | i | i | 52.0 | i
O=C(Nc1ccccc1C(=O)N1CCOCC1)c1ccco1 | i | i | i | i | i
Nc1nc(N)c2[nH]cnc2n1 | nt | i | nt | nt | nt
COCCNC(=O)C1(S(=O)(=O)c2ccccc2)CC=CC1 | i | i | i | i | i
CCN(CC)C(=O)c1cccc(-c2csc(C(C)(NC(C)=O)c3ccc(OC)cc3)n2)c1 (stereo not drawn) | i | nt | i | i | i
Cc1ccc(NCC(=O)N/N=C/c2cccc(Oc3ccccc3)c2)cc1 | i | i | 41 | i | i
